The values below come from PubChem BioAssay (NCI).

Some test systems named below: K-562 leukemia; MALME-3M melanoma; MDA-MB-231 breast; RXF 393 renal; SF-268 CNS; SF-295 CNS; SF-539 CNS; UACC-257 melanoma; M14 melanoma; HCT-15 colon; HT29 colon; SNB-19 CNS; U251 CNS; PC-3 prostate; SK-MEL-5 melanoma; UACC-62 melanoma; LOX IMVI melanoma; SK-MEL-28 melanoma; SK-MEL-2 melanoma; SNB-75 CNS.
Common to all, as to assay: NCI-60 one-dose screen, 48 h (100 = growth as untreated, 0 = no growth, -100 = all killed)
Common to all, as to conditions: 10 µM unless noted

The structures appear in SMILES notation. Compounds without any hit were thinned out: in the full panel of roughly 83,000, 20% have a hit.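 Percent growth is the endpoint: 0 to 100 indicates growth inhibition (40 means 60% inhibition), 0 means no net growth, and negative values indicate cell death.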 Values without a mark were called inactive. Active and inactive are the calls of the source. How the source made its calls: active means growth percent below 10; inactive means the rest.

As for `CC(C)(C)Nc1nc2c(OCCc3ccccc3)cccn2c1-c1ccc(Cl)cc1`, the growth with K-562 leukemia is 5.28% (active); in the assay on MALME-3M melanoma, 1.51% (active); in the assay with MDA-MB-231 breast, 17.4%; in the assay on RXF 393 renal it was -15.3% (active); with SF-268 CNS, 45.5%; in the assay on SF-295 CNS, 3.7% (active). Further, the growth was 21.7% in the assay with SF-539 CNS; 16.7% in the assay on UACC-257 melanoma; 26.8% with M14 melanoma; 3.86% (active) in the assay on HCT-15 colon; 24.2% in the assay on HT29 colon; 19.7% with SNB-19 CNS. In addition, the growth was 11.9% in the assay on U251 CNS; 3.08% (active) with PC-3 prostate; -71.6% (active) with SK-MEL-5 melanoma; 11.1% in the assay with UACC-62 melanoma; 2.87% (active) in the assay with LOX IMVI melanoma; 29.7% in the assay with SK-MEL-28 melanoma. Further, in the assay on SK-MEL-2 melanoma, the growth was -33.9% (active).

With `O=C(N/N=C/c1ccco1)c1[nH]c2ccc(Br)cc2c1-c1ccccc1`, the growth in the assay on K-562 leukemia is 8.75% (active); in the assay with MALME-3M melanoma, 54.9%; in the assay on MDA-MB-231 breast, 6.62% (active); with RXF 393 renal, 62.2%; in the assay with SF-268 CNS, 29.9%; with SF-295 CNS it was 21.8%. Also, the growth in the assay with SF-539 CNS was -15.1% (active); in the assay on UACC-257 melanoma it was 72.5%; in the assay with M14 melanoma it was 11.6%; in the assay with HCT-15 colon, 10.4%; in the assay with HT29 colon, -25.3% (active); with SNB-19 CNS, 41.4%. In addition, the growth in the assay on U251 CNS was 31.7%; with PC-3 prostate it was 30.2%; in the assay on SK-MEL-5 melanoma, -16.2% (active); in the assay on UACC-62 melanoma it was 41.1%; with SK-MEL-28 melanoma, 59.9%; with SK-MEL-2 melanoma it was 14.4%.

As to `NS(=O)(=O)c1cccc(Nc2nc(SCC(=O)c3ccc([N+](=O)[O-])cc3)nc3ccccc23)c1`, the growth in the assay on K-562 leukemia was 19.7%; in the assay on MALME-3M melanoma, 58.6%; in the assay with MDA-MB-231 breast, 55.6%; in the assay with RXF 393 renal, 57%; with SF-268 CNS, 54.5%; in the assay with SF-295 CNS it was 36.8%. Also, the growth in the assay on SF-539 CNS is 52.2%; in the assay on UACC-257 melanoma it was 88.9%; with M14 melanoma, 38.5%; in the assay with HCT-15 colon, 34.5%; with HT29 colon it was 71.2%; in the assay on SNB-19 CNS, 73.7%. For the same compound, the growth was 52.2% in the assay with U251 CNS; 24.2% with PC-3 prostate; 7.52% (active) in the assay with SK-MEL-5 melanoma; -12.7% (active) with UACC-62 melanoma; 60.3% with SK-MEL-28 melanoma; 13.2% in the assay with SK-MEL-2 melanoma.

On to `OC1CCN(CCCOc2c3ccccc3nc3c2oc2ccccc23)CC1`, for which the growth in the assay with K-562 leukemia was 6.75% (active); with MALME-3M melanoma it was -32.6% (active); in the assay with MDA-MB-231 breast, -31.5% (active); in the assay with RXF 393 renal it was -43.1% (active); in the assay on SF-268 CNS, 2.44% (active); with SF-295 CNS it was -14.7% (active). Also, the growth with SF-539 CNS is -12.5% (active); in the assay with UACC-257 melanoma, -17.7% (active); with M14 melanoma, -71.8% (active); in the assay on HCT-15 colon it was -8.3% (active); with HT29 colon it was 3.65% (active); in the assay with SNB-19 CNS, 0.345% (active). The growth is 4.21% (active) in the assay on U251 CNS; -1.48% (active) with PC-3 prostate; -69.1% (active) with SK-MEL-5 melanoma; -57.8% (active) in the assay on UACC-62 melanoma; -62.4% (active) in the assay with SK-MEL-2 melanoma.

As to `Cc1ccc(-c2nc(C(Cl)Cl)nc3cc(-c4ccccc4)nn23)cc1`, the growth in the assay with K-562 leukemia was 14.3%; with MALME-3M melanoma, 3.13% (active); with MDA-MB-231 breast, 12.9%; in the assay with RXF 393 renal, -63.8% (active); in the assay with SF-268 CNS it was 23.9%; in the assay with SF-295 CNS, 10.3%. In addition, the growth was 34.4% in the assay on SF-539 CNS; 28.9% in the assay with UACC-257 melanoma; -11.1% (active) in the assay on M14 melanoma; 5.49% (active) in the assay on HCT-15 colon; -43.7% (active) with HT29 colon; 14.8% in the assay on SNB-19 CNS. In addition, the growth with U251 CNS is -58.6% (active); with PC-3 prostate, 26.8%; in the assay on SK-MEL-5 melanoma, 67.3%; with UACC-62 melanoma, 55.7%; in the assay with LOX IMVI melanoma, 43.6%; in the assay with SK-MEL-28 melanoma, 1.35% (active). Besides, the growth in the assay on SK-MEL-2 melanoma was 88.8%.

Take `O=C(CN1C(=O)/C(=C/c2ccccc2)SC1=S)N1CCOCC1`: the growth was 77.4% in the assay on K-562 leukemia; 83.6% in the assay with MALME-3M melanoma; 95.2% with MDA-MB-231 breast; 105% in the assay on RXF 393 renal; 102% in the assay on SF-268 CNS; 103% in the assay with SF-295 CNS. Also, the growth was 95.8% with SF-539 CNS; 95.8% with UACC-257 melanoma; 88.2% in the assay on HCT-15 colon; 112% in the assay on HT29 colon; 98.9% in the assay on SNB-75 CNS; 99% in the assay with SNB-19 CNS. Besides, the growth was 102% in the assay with U251 CNS; 108% with PC-3 prostate; 97% in the assay on SK-MEL-5 melanoma; 93.4% in the assay with UACC-62 melanoma; -34.9% (active) in the assay on LOX IMVI melanoma; 96.5% with SK-MEL-28 melanoma. Besides, in the assay with SK-MEL-2 melanoma, the growth is 125%.

On to `OC1CCN(CCCOc2c3ccc(Cl)cc3nc3c2oc2ccc(Cl)cc23)CC1`, for which the growth with K-562 leukemia was -51.7% (active); in the assay with MALME-3M melanoma it was -66.6% (active); with MDA-MB-231 breast, 24.5%; in the assay with RXF 393 renal, -80.4% (active); in the assay with SF-268 CNS it was 27.4%; in the assay with SF-295 CNS it was 17.8%. Besides, the growth in the assay with SF-539 CNS was -74.1% (active); in the assay with UACC-257 melanoma it was -13.4% (active); in the assay on HCT-15 colon, -83% (active); in the assay with HT29 colon it was -86% (active); with SNB-75 CNS, 14.9%; with SNB-19 CNS, 29.5%. Also, the growth in the assay on U251 CNS was -93.5% (active); in the assay with PC-3 prostate it was 21%; with SK-MEL-5 melanoma, -7.79% (active); in the assay on UACC-62 melanoma, -68.4% (active); in the assay with LOX IMVI melanoma it was -92.9% (active); with SK-MEL-28 melanoma it was -84.5% (active). Besides, the growth in the assay on SK-MEL-2 melanoma is 50.6%.

Regarding `Nc1cc(-c2c[nH]c3ccc(Cl)cc23)nc2cc(-c3c[nH]c4ccc(Cl)cc34)nn12`, the growth was 4.93% (active) with K-562 leukemia; 90.6% in the assay on MALME-3M melanoma; 49.3% with MDA-MB-231 breast; 75% with RXF 393 renal; 54% with SF-268 CNS; 33.6% in the assay on SF-295 CNS. In addition, the growth is 65.5% in the assay with SF-539 CNS; 83.9% with UACC-257 melanoma; 11.1% in the assay on HCT-15 colon; 0.992% (active) in the assay with HT29 colon; 71.9% with SNB-75 CNS; 70.5% with SNB-19 CNS. The growth in the assay with U251 CNS was 9.85% (active); in the assay on PC-3 prostate, 36.4%; in the assay with SK-MEL-5 melanoma, 70.9%; in the assay on UACC-62 melanoma, 70.4%; in the assay with LOX IMVI melanoma, -5.92% (active); in the assay on SK-MEL-28 melanoma, 80.8%. For the same compound, in the assay on SK-MEL-2 melanoma, the growth was 71.6%.
